Assay results published in PubChem BioAssay (Tox21).
Where “and” joins values, the source holds several entries; their conditions need not be identical. Equal values may be shown once. Records with an inconclusive call do not appear. Calls of active or inactive are those of the source. Unless noted, the call rests on the fitted dose curve; in most records, active means well fitted curve in the direction sought with a large enough effect in the repeat runs; inconclusive means weak or mixed curves; inactive means no such curve, though single readings can be large; an effect the other way counts as inactive or inconclusive.

Columns and labels:
[1] = qHTS assay to identify small molecule agonists of the RXR signaling pathway - cell viability counter screen (AID 1159529); further: nearly all actives have a fitted effect of over 50% in size; further: potency means the concentration at half of the fitted maximal effect
Method in brief: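 Tox21 10K compounds were tested for cytotoxicity against GeneBLAzer RXR-alpha HEK 293T cells grown in 2% charcoal-stripped FBS. Exposure lasted 16 hr at 37 C, 5% CO2; viability read by CellTiter-Glo luminescence.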

[2] = qHTS assay to identify small molecule antagonists of the estrogen related receptor (ERR) signaling pathway from Tox21 library - cell viability counter screen (AID 1224834); further: nearly all actives have a fitted effect of over 30% in size; further: potency means the concentration at half of the fitted maximal effect
Method in brief: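 ERR cells, 2,000/well; 6 h settle at 37 C/5% CO2; pin-tool compound transfer in DMSO; 17.5 h at 37 C; CellTiter-Fluor, 30 min; fluorescence intensity.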

[3] = molecular target: Luciferin 4-monooxygenase (Photinus pyralis) (UniProt P08659); experiment: qHTS assay to identify small molecule inhibitors of firefly luciferase (AID 1224835); further: nearly all actives have a fitted effect of over 25% in size; further: potency means the concentration at half of the fitted maximal effect
Method in brief: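 Biochemical qHTS: compounds run as interplate titrations against purified firefly enzyme, with D-luciferin and ATP each at its KM concentration. Light output recorded by CCD imaging.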

[4] = qHTS assay to identify small molecule agonists of the constitutive androstane receptor (CAR) signaling pathway - cell viability counter screen (AID 1224836); further: nearly all actives have a fitted effect of over 45% in size; further: potency means the concentration at half of the fitted maximal effect
Method in brief: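 Fluorescence from CellTiter-Fluor indicates live cells after 23 h exposure. The human hepatoma line expresses hCAR and a CYP2B6-2.2kb reporter. Incubation medium contains 0.75 uM PK11195 (final).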

[5] = molecular target: Nuclear receptor subfamily 1 group I member 3 (Homo sapiens) (UniProt Q14994); experiment: qHTS assay to identify small molecule antagonists of the constitutive androstane receptor (CAR) signaling pathway (AID 1224838);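 further: HepG2 cells stably expressing hCAR with CYP2B6 luciferase reporter stimulated by CITCO; nearly all actives have a fitted effect of over 40% in size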; further: potency means the concentration at half of the fitted maximal effect
Method in brief: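 Antagonist mode used CITCO at a final 50 nM to activate CAR in human hepatoma HepG2 cells carrying stable hCAR and a 2.2 kb CYP2B6 promoter-luciferase construct. Compounds were tested at 15 concentrations over 24 h, with luminescence as the end point.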

[6] = molecular target: Nuclear receptor subfamily 1 group I member 3 (Homo sapiens) (UniProt Q14994); experiment: qHTS assay to identify small molecule agonists of the constitutive androstane receptor (CAR) signaling pathway (AID 1224839); further: nearly all actives have a fitted effect of over 15% in size; further: potency means the concentration at half of the fitted maximal effect
Method in brief: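 Stable hCAR/CYP2B6-2.2kb HepG2 line in DMEM with 10% FBS; compounds (15 concentrations) and 0.75 uM PK11195 final, 24 h at 37 C/5% CO2, then ONE-Glo luminescence after 30 min.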

[7] = molecular target: Thyrotropin receptor (Homo sapiens) (UniProt P16473); experiment: qHTS assay to identify small molecule agonists of the thyroid stimulating hormone receptor (TSHR) signaling pathway (AID 1224843; calls by dose curve; further: nearly all actives have a fitted effect of over 45% in size)
Method in brief: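 Agonist-mode screen: TSHR HEK293 cells received test chemicals for half an hour at room temperature, then HTRF cAMP detection reagents for one hour prior to fluorescence measurement. Each chemical ran as a 15-concentration series, triplicated.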

[8] = qHTS assay to identify small molecule antagonists of the retinoid acid receptor (RAR) signaling pathway - cell viability counter screen (AID 1159551); further: nearly all actives have a fitted effect of over 35% in size
Method in brief: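 Cells (C3RL4) are plated, incubated overnight, dosed with compound in DMSO, then given retinol at 1 uM final. After 6 h at 37 C, CellTiter-Glo is added and luminescence read following 30 min at room temperature.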

[9] = qHTS assay to identify small molecule antagonists of the retinoic acid receptor (RAR) signaling pathway (AID 1159552; further: nearly all actives have a fitted effect of over 50% in size; further: potency means the concentration at half of the fitted maximal effect)
Method in brief: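 Overnight-plated C3RL4 reporter cells get compound, then retinol to 1 uM final; plates sit 6 hr at 37 C, 5% CO2. A luciferase reagent is added and light output recorded after 30 min at room temperature.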

[10] = qHTS assay to identify small molecule antagonists of the constitutive androstane receptor (CAR) signaling pathway - cell viability counter screen (AID 1224837); further: nearly all actives have a fitted effect of over 45% in size; further: potency means the concentration at half of the fitted maximal effect
Method in brief: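 Viability was measured with CellTiter-Fluor in a HepG2 line carrying stably transfected hCAR and a CYP2B6-2.2kb construct. Cells were exposed for 23 hr at 37 C to 15 compound concentrations with 50 nM CITCO as agonist.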

[11] = qHTS assay to identify small molecule agonists of the estrogen related receptor signaling pathway with the pleiotropic PPARgamma coactivator (PGC) from Tox21 10K library (AID 1224842); further: nearly all actives have a fitted effect of over 15% in size; further: potency means the concentration at half of the fitted maximal effect
Method in brief: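 PGC/ERR reporter cell line, 2,000 cells per well, incubated 6 h at 37 C before 23 nL compound in DMSO was added. After 18 h at 37 C, One-Glo luminescence read following 30 min at room temperature.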

[12] = qHTS assay to identify small molecule agonists of the retinoic acid receptor (RAR) signaling pathway (AID 1159553); further: potency means the concentration at half of the fitted maximal effect
Method in brief: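 Seed C3RL4 reporter cells at 1,000 per well and incubate overnight at 37 C. Add compounds in DMSO, incubate 6 hr. Add luciferase reagent, wait 30 min at room temperature, read luminescence.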

[13] = qHTS assay to identify small molecule antagonists of the estrogen related receptor signaling pathway with the pleiotropic PPARgamma coactivator (PGC) from Tox21 10K library (AID 1224841; call rule not given here; further: actives are mostly falling curves and most rising ones were filed inactive; nearly all actives have a fitted effect of over 50% in size; further: potency means the concentration at half of the fitted maximal effect)
Method in brief: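 Steps: plate 2,000 PGC/ERR cells per well; incubate 6 h at 37 C with 5% CO2; transfer compounds from DMSO stocks by pin tool; incubate 18 h at 37 C; add One-Glo; measure luminescence 30 min later.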

[14] = qHTS assay to identify small molecule antagonists of the estrogen related receptor (ERR) signaling pathway - cell viability counter screen (AID 1224818); further: series mostly up to about 46 µM
Method in brief: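 ERR cells, 2,000/well; 6 h settle at 37 C/5% CO2; compound pin transfer (DMSO); 17.5 h at 37 C; CellTiter-Fluor, 30 min, fluorescence read.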

[15] = qHTS assay to identify small molecule antagonists of the estrogen related receptor (ERR) signaling pathway (AID 1224819;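 further: luminescence from an ERR-driven luciferase reporter measured with One-Glo reagent; series mostly up to about 46 µM; nearly all actives have a fitted effect of over 50% in size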)
Method in brief: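 qHTS in ERR cells, 2,000/well, 1536 format. Cpd (DMSO) added after 6 h settle, 18 h 37 C. One-Glo luminescence, 30 min RT.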

[16] = qHTS assay to identify small molecule agonists of the estrogen related receptor (ERR) signaling pathway (AID 1224820)
Method in brief: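 An ERR cell line provided by NTP was seeded at 2,000 cells per well and allowed to settle for 6 h before compounds in DMSO were added. After 18 h at 37 C, luciferase activity was measured by One-Glo luminescence.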

[17] = test system: estrogen-related receptor alpha (ERRalpha) with PGC-1alpha coactivator, human; experiment: qHTS assay to identify small molecule antagonists of the estrogen related receptor signaling pathway with the pleiotropic PPARgamma coactivator (PGC) (AID 1224821; calls by dose curve)
Method in brief: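 A PGC/ERR cell line supplied by NTP is seeded, allowed 6 h at 37 C, and treated with test compounds in DMSO for 18 h. Signal is then measured as luciferase luminescence using One-Glo.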

[18] = qHTS assay to identify small molecule antagonists of the estrogen related receptor signaling pathway with the pleiotropic PPARgamma coactivator (PGC) cell viability counter screen (AID 1224822;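 further: series mostly up to about 46 µM; viability read after 17.5 h compound exposure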)
Method in brief: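 Multiplexed viability counter screen run in PGC/ERR cells treated with compounds for 17.5 h at 37 C; live-cell protease signal measured by CellTiter-Fluor fluorescence.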

[19] = qHTS assay to identify small molecule agonists of the estrogen related receptor signaling pathway with the pleiotropic PPARgamma coactivator (PGC) (AID 1224823)
Method in brief: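 Compounds dissolved in DMSO are added by pin tool to PGC/ERR cells that have settled for 6 h, and incubation continues 18 h at 37 C. Reporter output is measured as One-Glo luminescence.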

[20] = qHTS assay to identify small molecule antagonists of the estrogen related receptor signaling pathway with the pleiotropic PPARgamma coactivator (PGC) from Tox21 10K library - cell viability counter screen (AID 1224840; active means well fitted cell-killing curve with a large enough effect in the repeat runs, not every such curve was filed as active; further: nearly all actives have a fitted effect of over 40% in size; further: potency means the concentration at half of the fitted maximal effect)
Method in brief: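 Multiplexed viability counter screen in the PGC/ERR cell line: cells treated with DMSO-dissolved compounds for 17.5 hours at 37 C, then viability measured as CellTiter-Fluor fluorescence.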

Measured: Potency

Chain of Nuclear receptor subfamily 1 group I member 3 (Homo sapiens) (Q14994 whole entry, looked up): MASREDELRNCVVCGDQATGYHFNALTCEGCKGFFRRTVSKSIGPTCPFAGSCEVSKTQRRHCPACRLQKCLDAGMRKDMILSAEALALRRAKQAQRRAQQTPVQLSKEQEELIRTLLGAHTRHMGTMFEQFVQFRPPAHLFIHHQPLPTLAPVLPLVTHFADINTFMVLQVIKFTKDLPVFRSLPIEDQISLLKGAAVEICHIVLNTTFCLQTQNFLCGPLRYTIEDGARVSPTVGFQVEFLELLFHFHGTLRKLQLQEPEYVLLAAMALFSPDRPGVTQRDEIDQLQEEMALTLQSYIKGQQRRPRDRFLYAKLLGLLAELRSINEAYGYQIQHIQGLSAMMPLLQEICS
Chain of Luciferin 4-monooxygenase (Photinus pyralis) (P08659 whole entry, looked up): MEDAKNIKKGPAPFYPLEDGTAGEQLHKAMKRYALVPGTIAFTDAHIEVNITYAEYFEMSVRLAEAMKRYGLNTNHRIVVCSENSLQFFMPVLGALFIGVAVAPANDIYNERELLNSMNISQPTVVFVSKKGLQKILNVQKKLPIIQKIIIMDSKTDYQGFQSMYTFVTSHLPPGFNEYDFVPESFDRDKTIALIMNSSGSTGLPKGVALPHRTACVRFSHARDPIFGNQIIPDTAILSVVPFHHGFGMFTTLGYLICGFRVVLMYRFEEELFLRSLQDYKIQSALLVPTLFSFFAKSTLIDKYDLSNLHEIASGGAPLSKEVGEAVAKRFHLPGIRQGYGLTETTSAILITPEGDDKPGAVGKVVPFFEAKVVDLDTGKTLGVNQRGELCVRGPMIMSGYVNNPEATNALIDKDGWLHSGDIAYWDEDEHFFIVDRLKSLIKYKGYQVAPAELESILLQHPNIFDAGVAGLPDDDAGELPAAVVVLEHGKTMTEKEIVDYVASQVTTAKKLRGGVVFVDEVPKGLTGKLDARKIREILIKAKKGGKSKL
Chain of Thyrotropin receptor (Homo sapiens) (P16473 whole entry, looked up): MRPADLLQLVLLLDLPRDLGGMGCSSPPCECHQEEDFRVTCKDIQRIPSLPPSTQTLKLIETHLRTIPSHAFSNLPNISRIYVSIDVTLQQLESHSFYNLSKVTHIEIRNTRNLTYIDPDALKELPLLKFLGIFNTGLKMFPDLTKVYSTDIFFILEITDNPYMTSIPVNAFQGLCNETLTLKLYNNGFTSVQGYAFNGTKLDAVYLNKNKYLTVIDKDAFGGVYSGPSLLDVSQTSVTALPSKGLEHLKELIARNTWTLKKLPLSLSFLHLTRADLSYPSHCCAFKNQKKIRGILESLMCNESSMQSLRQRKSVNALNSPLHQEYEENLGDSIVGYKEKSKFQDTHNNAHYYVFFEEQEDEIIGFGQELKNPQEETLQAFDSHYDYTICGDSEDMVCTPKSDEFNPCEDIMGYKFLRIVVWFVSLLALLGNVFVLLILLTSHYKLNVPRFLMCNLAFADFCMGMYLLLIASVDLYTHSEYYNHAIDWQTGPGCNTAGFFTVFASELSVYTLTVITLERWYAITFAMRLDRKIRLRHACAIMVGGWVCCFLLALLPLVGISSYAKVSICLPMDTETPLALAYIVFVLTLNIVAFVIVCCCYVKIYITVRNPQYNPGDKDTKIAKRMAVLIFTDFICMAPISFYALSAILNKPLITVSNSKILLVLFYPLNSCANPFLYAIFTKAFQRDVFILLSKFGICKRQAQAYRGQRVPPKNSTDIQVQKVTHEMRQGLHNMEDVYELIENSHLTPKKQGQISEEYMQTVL

O=c1cc(-c2ccc(O)cc2)oc2cc(O)cc(O)c12
active: [2] 49.2 µM and 30.6 µM | [3] 10.2 µM and 7.96 µM | [4] 55.2 µM | [6] 24.7 µM and 61.1 µM
inactive: [1] | [5] | [7]

Cc1ccc(O)c2ncccc12
active: [2] 16.8 µM | [10] 11.9 µM | [5] 13.3 µM
inactive: [8] | [9] | [3] | [6] | [11] | [7]

ON=C1CCCC1
active: [2] 25.2 µM | [13] 63.3 µM
inactive: [8] | [9] | [12] | [3] | [5] | [7]

COCCCC/C(=N\OCCN)c1ccc(C(F)(F)F)cc1
active: [9] 23.7 µM
not listed: [1] | [11] | [13]
inactive: all other assays above

O=c1[nH]sc2ccccc12
active: [1] 19.5 µM | [2] 61.1 µM | [3] 20 µM | [4] 54.5 µM | [10] 27.3 µM | [5] 21.7 µM | [20] 48.6 µM | [13] 27.3 µM
inactive: [6] | [11]

C[C@H](CCC(=O)O)[C@H]1CC[C@H]2[C@@H]3CC[C@@H]4C[C@H](O)CC[C@]4(C)[C@H]3CC[C@]12C
inactive: [2] | [3] | [4] | [10] | [5] | [6] | [20] | [11]
active: [1] 38.7 µM

Cc1cc(O)c(Cl)c(C)c1Cl
not listed: [1] | [12] | [14] | [15] | [16] | [17] | [18] | [19]
inactive: all other assays above

Oc1ccc(C2(c3ccc(O)cc3)CC3CC2C2CCCC32)cc1 (configuration not stated)
active: [1] 16.7 µM | [2] 58.7 µM | [10] 52.3 µM | [20] 58.7 µM
inactive: [3] | [11]

CCCCCCCCCCCCCCCS(=O)(=O)Oc1ccccc1
inactive: [8] | [9] | [12] | [3] | [4] | [10] | [5] | [6] | [20]

On1ccccc1=S
inactive: [11]
active: [1] 2.43 µM | [4] 1.21 µM | [10] 0.762 µM | [20] 0.605 µM | [13] 3.4 µM

CCCCCCOC(=O)c1ccc(O)cc1
active: [12] 4.33 µM and 1.93 µM | [3] 31.8 µM and 28.3 µM | [6] 27.3 µM and 54.5 µM | [11] 30.7 µM and 9.69 µM
inactive: [8] | [9] | [4] | [10] | [5] | [20] | [13] | [7]

Cn1cc(C(=O)[C@@H]2CCc3nc[nH]c3C2)c2ccccc21
not listed: [1] | [13] | [14] | [15] | [16] | [17] | [18] | [19]
inactive: all other assays above

CCN(CCC#N)c1ccc(N=Nc2c(Cl)cc([N+](=O)[O-])cc2Cl)cc1
active: [2] 15.4 µM | [3] 63.3 µM
inactive: [8] | [9] | [5] | [6] | [11]

CN1CCN(CCC(=O)N2c3ccccc3Sc3ccc(C(F)(F)F)cc32)CC1
inactive: [3] | [10] | [11] | [7]
active: [1] 23.9 µM | [2] 29.8 µM | [20] 29.8 µM

Oc1cccc2cc3cccc(O)c3c(O)c12
inactive: [1] | [2] | [4] | [10] | [20] | [7]
active: [3] 71.3 µM

CCCCCCCCOc1ccccc1C(=O)Nc1ccc(C(=O)OCC[N+](C)(CC)CC)cc1
inactive: [3] | [4] | [10] | [5] | [6] | [20]
active: [1] 10.7 µM

COc1c(C)c2c(c(O)c1C/C=C(\C)CCC(=O)O)C(=O)OC2
inactive: [8] | [9] | [12] | [3] | [4] | [10] | [20] | [11]

O=C(NOCC1CC1)c1ccc(F)c(F)c1Nc1ccc(I)cc1Cl
inactive: [8] | [3] | [4] | [10] | [11]
active: [2] 18.8 µM | [13] 11.9 µM

CC(=O)S[C@@H]1CC2=CC(=O)CC[C@]2(C)[C@H]2CC[C@@]3(C)[C@@H](CC[C@@]34CCC(=O)O4)[C@H]12
active: [5] 54.5 µM
inactive: [8] | [3] | [4] | [10] | [6] | [7]
